Compounds with a hit are over-represented: about 3.8% of the library has one in this group of screens.
FAS-TE inh: FAS thioesterase domain inhibitors, primary screen, biochemical, fluorescence intensity, uHTS. Fatty acid synthase (Homo sapiens), P49327. recombinant FAS-TE, OMFH fluorogenic substrate, fluorescence endpoint. 360,000 tested, 0.67% active. inhibition, % at 15 µM. AID 602261, 2012;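 active means compounds whose normalised, plate-corrected inhibition of enzyme fluorescence in the single-dose primary screen is 50% or more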;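 further: 0% = DMSO with enzyme and 100% = substrate without enzyme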
aDG glyco up: activators of alpha-DG glycosylation, primary screen, uHTS, Pro5-aDG cells, AlphaScreen; activation, % at 10 µM; alpha-DG glycosylation AlphaScreen (IIH6); 0% Pro5, 100% B10-LARGE cell signal; 360,000 tested, 0.22% active;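 active means activation of at least 8% versus controls, or a plate z-score of at least 8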;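 further: Pro5 are CHO cells carrying HIG-tagged alpha-DG that lacks glycosylation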
MPTP inh: mitochondrial permeability transition pore inhibitors, primary screen, biochemical, isolated mouse mitochondria, absorbance; Ca2+ swelling absorbance, 30 min; inhibition, % at 10 µM; 360,000 tested, 1.4% active; AID 602449, 2012;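 active means inhibition of 50% or more, scaled per plate between neutral and stimulator controls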;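 further: 0% = DMSO wells given calcium and 100% = 1 mM EGTA wells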
Mot1-301 SUMO: yeast Mot1-301 growth rescue at high temperature, primary screen, SUMOylation pathway inhibitor project, S. cerevisiae, ATP luminescence, 38.5C; S. cerevisiae Mot1-301 growth rescue; percent above DMSO median, 100 means doubled; 320,000 tested, 1% active; growth rescue, % at 18.8 µM;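 active means every valid replicate shows activation above 250% relative to neutral control wells; inactive means the rest, any valid replicate at or below 250%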;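 further: OY570 slx delta 5 strain wells were the positive control but not used for scaling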
Yeast superoxide: reduction of superoxide in aged yeast, primary screen, HTS; S. cerevisiae aged cells, superoxide DHE fluorescence; stronger effect = lower value; 330,000 tested, 0.18% active; AID 2690, 2010; superoxide response (% of plate mean), % at 10 µM;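 active means superoxide response under a set limit, about three screen SD below normal, cut at about 65% in these data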;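 further: yeast aged for seven days with compound at 30 °C before DHE staining; 100% = average MFI of all compound-treated wells on the plate with controls excluded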
Cardio protect: cardioprotection against H2O2-induced cell death, primary screen, uHTS, H9c2 cells, ATPLite luminescence | H9c2 cardiomyocytes, H2O2 injury protection, 2 h | protection from H2O2 cell death, % at 20 µM | 360,000 tested, 0.63% active | AID 588492, 2011;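 active means compounds giving at least 50% protection of heart cells from peroxide-induced death in the single-dose screen, raw or plate-pattern-corrected value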;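 further: 0% = DMSO wells with peroxide and 100% = DMSO wells without peroxide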
FAS-TE inh conf: FAS thioesterase domain inhibitors, confirmation, biochemical, fluorescence intensity, single concentration. inhibition, % at 15 µM. shares compounds with FAS-TE inh. recombinant FAS-TE, OMFH fluorogenic substrate. AID 624325, 2012. 2,300 tested, 45% active;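 active means compounds inhibiting the enzyme by at least 50% at 15 µM in any one of the replicates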;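 further: 0% = enzyme with DMSO only and 100% = wells lacking enzyme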
Rh123 counter: fluorescence retest of MPTP screen hits in isolated mitochondria, single concentration; shares compounds with MPTP inh; membrane potential, Rhodamine 123 fluorescence; inhibition, % at 10 µM; 5,000 tested, 78% active; AID 624504, 2012; in the data active means inhibition above about 22%;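 further: 0% = DMSO vehicle and 100% = positive control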
aDG conf: alpha-DG glycosylation enhancers, retest, confirmation, single concentration, Pro5-aDG cells; shares compounds with aDG glyco up; IIH6 AlphaLISA; scaled to LARGE-overexpressing B10 cells as 100%; activation, % at 10 µM (by protocol); 600 tested, 17% active;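 active means activation of at least 7% in one or more replicates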;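 further: cells exposed to compound for two days before detection; 0% = DMSO-treated Pro5 cells and 100% = DMSO-treated B10-LARGE cells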
Starred values were filed as active, the others as inactive; . = no result shown.

SMILES	FAS-TE inh	aDG glyco up	MPTP inh	Mot1-301 SUMO	Yeast superoxide	Cardio protect	Rh123 counter	others
CC(C)CN1C(=S)SC(C)(C)C1n1oc(=O)n(-c2ccc(Cl)cc2)c1=O (stereo not given)	14	0	88*	35	95	-17	95*
CC(C)CC(=O)NC(NC(=S)Nc1sc2c(c1C#N)CCCC2)C(Cl)(Cl)Cl (stereo not given)	2	0	90*	-3	102	-1	97*
CCOC(=O)c1sc(NC(=O)CSc2nc(C)cc(C)n2)c(C#N)c1C	23	0	58*	165	88	-1	40*
O=C(NC(CO)(CO)CO)c1coc(=O)c(Br)c1	-10	0	-2	-1	100	-5	.
CCS(=O)(=O)c1ccc2oc(Nc3ccc(C(C)(C)C)cc3)nc2c1	76*	0	10	-3	82	-16	.	FAS-TE inh conf=52*
Cc1nc(C)c(C(=O)NNS(=O)(=O)c2ccc3ccccc3c2)s1	-5	2	89*	1	94	-11	62*
CCN(C[C@H]1N[C@@](Cc2ccccc2)(C(=O)OC)[C@H]2C(=O)N(Cc3ccccc3)C(=O)[C@@H]12)C(=O)Nc1ccc(C(F)(F)F)cc1	62*	0	80*	-4	112	-46	105*	FAS-TE inh conf=17
N#CNC(=Nc1cccc(F)c1)SCc1ccccc1	-4	0	43	-4	80	-16	.
CCN1CCN(CCNC(=O)c2ccc3nc(-c4cccc(C)c4)c(-c4cccc(C)c4)nc3c2)CC1	9	0	96*	31	83	-9	-17
COc1ccc2[nH]c3c(c2c1)CCN1C(=O)C(CC(=O)NCCN2CCOCC2)C[C@H](C(=O)N2CCOCC2)[C@@]31CCC1CCCC1 (stereo not given in full)	44	0	0	.	81	14	.
CC(=O)c1c(C)[nH]c(C(=O)Nc2nc(-c3ccc(-c4ccccc4)cc3)cs2)c1C	10	0	94*	304	109	-1	69*
O=C(Nc1cccc(S(=O)(=O)N2CCCC2)c1)c1ccc(Cl)nc1	-1	0	0	-3	110	-15	.
Cc1cc(C(=O)COC(=O)c2ccc(O)cc2)c(C)n1CC1CCCO1 (stereo not given)	-4	0	0	1	106	-14	.
Cc1c(Cl)c([N+](=O)[O-])nn1CCCC(=O)Nc1cc(Oc2ccccc2)cc([N+](=O)[O-])c1	53*	1	85*	-23	105	-16	83*	FAS-TE inh conf=10
CCOC(=O)C1CCN(C(=O)c2cc3c(-c4ccc(OC)c(OC)c4)nn(C)c3s2)CC1	2	0	-1	-12	88	34	.
Oc1ccccc1/C=N/NC(=S)NC1CC2CCC1C2 (stereo not given)	17	0	54*	-20	87	16	67*
Cc1ccc(C(=O)NCC(=O)NNC(=O)CN(C)S(=O)(=O)c2ccc(Cl)cc2)s1	-4	0	-2	11	103	-1	.
O=C(Cc1ccc(F)cc1)Nc1nc(-c2ccc(F)c(F)c2)cs1	51*	0	59*	2	106	1	86*	FAS-TE inh conf=6
O=C(Nc1nc(-c2cccs2)c(C(=O)C(F)(F)F)s1)c1ccccc1	22	0	88*	-8	105	-30	98*
COc1ccccc1NC(=O)N[C@@H](Cc1c[nH]c2ccccc12)C(=O)NN	0	0	-1	4	98	0	.
Cn1c(=O)c(C#N)c(-c2ccc(F)cc2)c2cc(C(=O)c3cc(Cl)cc(Cl)c3O)cnc21	54*	0	95*	.	104	-15	60*	FAS-TE inh conf=27
O=C(CC1CCCCC1)NCc1ccccc1Cl	2	0	-1	0	105	6	.
N#CNC(=Nc1cccc(F)c1)SCc1cccc(F)c1	-7	0	84*	-19	114	-29	74*
CC(C)Cc1nnc(NC(=O)c2ccc(-n3cncn3)c([N+](=O)[O-])c2)s1	-2	0	0	.	.	2	.
Cc1nc(NCCc2ccccc2)c2oc3ccccc3c2n1	11	3	97*	-13	75	-14	75*
SMILES	FAS-TE inh	aDG glyco up	MPTP inh	Mot1-301 SUMO	Yeast superoxide	Cardio protect	Rh123 counter	others
CCCN=C1N(C)C[C@@H]2[C@@H]3C(=O)N(C)C(=O)[C@@H]3[C@](Cc3ccccc3)(C(=O)OC)N12	-8	0	-1	.	104	8	.
COC(=O)[C@]1(Cc2ccccc2)N[C@H](c2ccc(-c3ccc(Cl)c(Cl)c3)cc2)[C@@H]2C(=O)N(C)C(=O)[C@@H]21	90*	1	0	-4	106	-3	.	FAS-TE inh conf=22
COc1ccc(NC(=S)NCCC(c2ccccc2)c2ccccc2)c(OC)c1	12	2	0	-1	107	-17	.
CCn1nc(C)cc1C(=O)n1nc(C)c(Sc2ncccn2)c1C	-5	0	69*	-19	104	-4	27*
Cc1ccc(C(=O)NCCNC(=O)c2ccc(C)nc2)cc1	-9	0	-1	13	100	0	.
CCC1=NN(C(=O)c2ccc(Br)cc2)C(O)(c2ccccc2)C1 (stereo not given)	13	0	61*	17	94	9	75*
C[C@@H]1CN([C@H](C)CO)S(=O)(=O)c2ccc(C#Cc3ccccc3F)cc2O[C@@H]1CN(C)C(=O)Cc1ccccc1	70*	0	-2	.	.	24	.	FAS-TE inh conf=41*
N#Cc1cc2ccc(N3CCOCC3)cc2cc1C#N	74*	6.8*	1	18	96	-16	.	FAS-TE inh conf=62*;aDG conf=2
O=c1cc2c(nn1Cc1ccccc1)-c1ccccc1CC2	-4	0	0	-3	103	-7	.

Assay outcomes from PubChem BioAssay.
